Experimental data: PubChem BioAssay (Tox21)
“And” between values parts separate entries of the source, which are not always exact repeats. Equal values may be shown once. Records with an inconclusive call do not appear. Where a call stands in place of a potency, no number is given. A structure can be active in one record and inactive in another. The source made the active and inactive calls. Unless noted, the call rests on the fitted dose curve; in most records, active means well fitted curve in the direction sought with a large enough effect in the repeat runs; inconclusive means weak or mixed curves; inactive means no such curve, though single readings can be large; an effect the other way counts as inactive or inconclusive.

How the values were obtained:
[1] = A CellTox Green Cytotoxicity Assay to monitor cytotoxicity in HepG2 cells - 0 hour (AID 1224882); details: CellTox Green fluorescence; series mostly up to 76.8 µM; further: nearly all actives have a fitted effect of over 35% in size
In short: (§1)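 HepG2 cells were seeded together with the CellTox Green dye at 600 cells/well, left 5 h at 37 C/5% CO2, then given compounds in DMSO. Fluorescence from dye bound to dead-cell DNA was read repeatedly over 40 h of treatment at 37 C.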

[2] = A CellTox Green Cytotoxicity Assay to monitor cytotoxicity in HepG2 cells - 32 hour (AID 1224883); details: CellTox Green fluorescence; series mostly up to 76.8 µM; further: nearly all actives have a fitted effect of over 50% in size; further: potency means the concentration at half of the fitted maximal effect
In short: as §1

[3] = qHTS RealTime-Glo MT Cell Viability Assay in HepG2 cells - 16 hour (AID 1224885); details: RealTime-Glo luminescence; series mostly up to 76.8 µM; further: nearly all actives have a fitted effect of over 50% in size; further: potency means the concentration at half of the fitted maximal effect
In short: (§2)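 qHTS, HepG2, 600 cells/well, RealTime-Glo (NanoLuc + prosubstrate) added with cells; 5 h preincubation; DMSO compound addition; 37 C; luminescence at 0/8/16/24/32/40 h.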

[4] = qHTS RealTime-Glo MT Cell Viability Assay in HEK293 cells - 24 hour (AID 1224886); details: RealTime-Glo luminescence; series mostly up to 76.8 µM; further: nearly all actives have a fitted effect of over 50% in size; further: potency means the concentration at half of the fitted maximal effect
In short: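 Assay medium contained NanoLuc luciferase plus cell-permeant prosubstrate, added with HEK293 cells at 600 cells/well. After 5 h at 37 C/5% CO2 compounds were added; plates stayed at 37 C for 40 h with serial luminescence reads.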

[5] = qHTS RealTime-Glo MT Cell Viability Assay in HEK293 cells - 8 hour (AID 1224887); details: RealTime-Glo luminescence; series mostly up to 76.8 µM; further: nearly all actives have a fitted effect of over 50% in size; further: potency means the concentration at half of the fitted maximal effect
In short: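 HEK293 cells mixed with RealTime-Glo reagents (NanoLuc plus cell-permeant prosubstrate) at 600 cells/well, preincubated 5 h at 37 C/5% CO2, then given 23 nL compound in DMSO. Nonlytic luminescence from viable cells was read at 0, 8, 16, 24, 32 and 40 h.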

[6] = qHTS RealTime-Glo MT Cell Viability Assay in HepG2 cells - 0 hour (AID 1224889); details: RealTime-Glo luminescence; series mostly up to 76.8 µM; further: nearly all actives have a fitted effect of over 50% in size
In short: as §2

[7] = A CellTox Green Cytotoxicity Assay to monitor cytotoxicity in HepG2 cells - 8 hour (AID 1224890); details: CellTox Green fluorescence; series mostly up to 76.8 µM; further: nearly all actives have a fitted effect of over 45% in size
In short: as §1

[8] = qHTS assay to identify small molecule antagonists of the estrogen receptor alpha (ER-alpha) signaling pathway using the BG1 cell line in the presence of 0.1 nM 17-beta-estradiol - cell viability counter screen (AID 1259241); details: VM7Luc4E2 (BG1) viability, CellTiter-Fluor protease, 22 h, 0.1 nM estradiol agonist added; series mostly up to 92.4 µM; further: nearly all actives have a fitted effect of over 40% in size; further: potency means the concentration at half of the fitted maximal effect
In short: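 Cells were plated and left 24 hr, compounds in DMSO were pinned in, 17beta-estradiol was added to 0.1 nM final, and after 22 hr CellTiter-Fluor reagent was added for 30 min before fluorescence was read.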

[9] = qHTS assay to identify small molecule antagonists of the androgen receptor (AR) signaling pathway using the MDA cell line in the presence of 0.5 nM R1881 - cell viability counter screen (AID 1259242); details: MDA-kb2 viability, CellTiter-Fluor protease fluorescence, 16 h; series mostly up to 92.4 µM; further: nearly all actives have a fitted effect of over 45% in size; further: potency means the concentration at half of the fitted maximal effect
In short: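 MDA-kb2 cells (human breast carcinoma, stably carrying MMTV-luciferase reporter) were exposed to compounds with 0.5 nM R1881 (final) for 16 hr at 37C, 0% CO2; viability then read as live-cell protease fluorescence (CellTiter-Fluor, 30 min) in the same wells.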

[10] = molecular target: Androgen receptor (Homo sapiens) (UniProt P10275); assay: qHTS assay to identify small molecule antagonists of the androgen receptor (AR) signaling pathway using the MDA cell line in the presence of 0.5 nM R1881 (AID 1259243); details: MDA-kb2 MMTV-luciferase, R1881 0.5 nM, 16 h; series mostly up to 92.4 µM; further: nearly all actives have a fitted effect of over 50% in size; further: potency means the concentration at half of the fitted maximal effect
Chain of Androgen receptor (Homo sapiens) (P10275 whole entry, looked up): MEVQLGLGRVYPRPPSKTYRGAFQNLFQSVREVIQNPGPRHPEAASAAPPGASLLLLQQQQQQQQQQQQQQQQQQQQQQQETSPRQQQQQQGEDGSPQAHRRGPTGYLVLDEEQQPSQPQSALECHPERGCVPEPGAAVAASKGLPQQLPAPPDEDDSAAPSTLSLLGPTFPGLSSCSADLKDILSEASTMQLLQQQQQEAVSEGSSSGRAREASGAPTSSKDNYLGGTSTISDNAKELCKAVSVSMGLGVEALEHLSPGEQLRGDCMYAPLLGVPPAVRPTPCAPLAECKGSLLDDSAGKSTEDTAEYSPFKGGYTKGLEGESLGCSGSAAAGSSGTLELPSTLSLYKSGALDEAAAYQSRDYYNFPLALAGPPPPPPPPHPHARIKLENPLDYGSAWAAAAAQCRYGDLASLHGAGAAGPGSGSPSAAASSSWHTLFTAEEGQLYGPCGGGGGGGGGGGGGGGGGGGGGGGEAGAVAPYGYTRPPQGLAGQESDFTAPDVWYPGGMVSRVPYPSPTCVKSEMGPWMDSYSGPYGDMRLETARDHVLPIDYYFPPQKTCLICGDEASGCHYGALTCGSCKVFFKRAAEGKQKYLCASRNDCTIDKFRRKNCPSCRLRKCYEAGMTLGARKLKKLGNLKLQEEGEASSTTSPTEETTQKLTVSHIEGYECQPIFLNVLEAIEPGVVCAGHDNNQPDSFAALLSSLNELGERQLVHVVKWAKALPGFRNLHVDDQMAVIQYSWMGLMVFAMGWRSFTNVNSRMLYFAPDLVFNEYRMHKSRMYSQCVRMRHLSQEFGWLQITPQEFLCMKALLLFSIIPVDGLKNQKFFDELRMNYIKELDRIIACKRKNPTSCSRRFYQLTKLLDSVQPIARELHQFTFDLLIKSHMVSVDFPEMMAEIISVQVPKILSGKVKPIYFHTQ
In short: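 MDA-kb2 human breast carcinoma cells carrying an MMTV-luciferase reporter (AR- and GR-responsive) were plated, rested 5 hr at 37C, dosed with compounds, then stimulated with 0.5 nM R1881 (final) for 16 hr; luminescence was read after ONE-Glo.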

[11] = molecular target: Estrogen receptor (Homo sapiens) (UniProt P03372); assay: qHTS assay to identify small molecule antagonists of the estrogen receptor alpha (ER-alpha) signaling pathway using the BG1 cell line in the presence of 0.1 nM 17-beta-estradiol (AID 1259244); details: VM7Luc4E2 (BG1) ERE-luciferase, antagonist mode, 0.1 nM E2, 22 h; series mostly up to 92.4 µM; further: nearly all actives have a fitted effect of over 50% in size
Chain of Estrogen receptor (Homo sapiens) (P03372 whole entry, looked up): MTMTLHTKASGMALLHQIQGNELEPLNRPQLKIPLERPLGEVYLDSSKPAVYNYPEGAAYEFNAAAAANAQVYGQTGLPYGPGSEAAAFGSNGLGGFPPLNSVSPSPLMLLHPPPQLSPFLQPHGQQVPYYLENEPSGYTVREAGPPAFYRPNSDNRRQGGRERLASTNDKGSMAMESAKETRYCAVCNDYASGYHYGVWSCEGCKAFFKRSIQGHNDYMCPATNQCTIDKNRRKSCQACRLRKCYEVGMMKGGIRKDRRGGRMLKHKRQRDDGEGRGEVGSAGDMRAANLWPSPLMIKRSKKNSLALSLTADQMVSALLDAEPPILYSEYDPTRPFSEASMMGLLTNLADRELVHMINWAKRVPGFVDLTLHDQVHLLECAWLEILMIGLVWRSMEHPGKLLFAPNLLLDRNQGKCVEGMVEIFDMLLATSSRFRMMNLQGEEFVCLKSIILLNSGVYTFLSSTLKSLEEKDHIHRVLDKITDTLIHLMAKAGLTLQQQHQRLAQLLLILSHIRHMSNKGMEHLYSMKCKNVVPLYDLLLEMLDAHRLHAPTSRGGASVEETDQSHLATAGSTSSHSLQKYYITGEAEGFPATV
In short: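 VM7Luc4E2 cells (endogenous full-length ER-alpha, stable 4xERE-luciferase) were grown 5 days in phenol red-free medium with charcoal-stripped FBS, then exposed 22 h at 37C to compounds plus 0.1 nM (final) 17beta-estradiol; ONE-Glo luminescence read-out.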

[12] = qHTS assay to identify small molecule phospholipidosis (PLD) inducers (AID 1259344; active means well fitted curve in the direction sought with a large enough effect; an effect the other way counts as inactive or inconclusive); details: HepG2 phospholipidosis, LipidTOX Red imaging, 24 h; series mostly up to 38.3 µM
In short: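 Quantitative HTS in HepG2: compound plus LipidTOX Red dye for 24 h, paraformaldehyde fixation with Hoechst 33342, widefield high-content imaging; amiodarone as positive and DMSO as negative control.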

[13] = qHTS assay to identify small molecule HDAC inhibitors (AID 1259364); details: HCT-116 HDAC-Glo I/II luminescence, 2 h; series mostly up to 92.4 µM; further: nearly all actives have a fitted effect of over 45% in size; further: potency means the concentration at half of the fitted maximal effect
In short: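 Wild-type HCT-116 cells were plated overnight, exposed to compounds for 2 h at 37 °C, then given HDAC-Glo class I/II luminogenic reagent for 30 min at room temperature before luminescence was read.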

[14] = qHTS assay to identify small molecule HDAC inhibitors - cell viability counter screen (AID 1259365); details: HCT-116 viability, CellTiter-Glo ATP luminescence, 2 h; series mostly up to 92.4 µM; further: nearly all actives have a fitted effect of over 50% in size; further: potency means the concentration at half of the fitted maximal effect
In short: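 Counter screen in wild-type HCT-116 cells: compounds dissolved in DMSO are pin-transferred onto overnight-plated cells and left 2hr at 37C. ATP-based CellTiter-Glo luminescence then measures viable cells.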

[15] = qHTS assay to identify small molecule agonists of the sonic hedgehog signaling (Shh) pathway - cell viability counter screen (AID 1259366); details: NIH/3T3 Gli1-Luc viability, CellTiter-Fluor, 24 h; series mostly up to 92.4 µM; further: nearly all actives have a fitted effect of over 50% in size; further: potency means the concentration at half of the fitted maximal effect
In short: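 Cells are plated at 2,000 per well and left 4hr at 37C, 5% CO2 before compound addition. After 23hr of treatment, CellTiter-Fluor reagent is added for 1hr at 37C and fluorescence is measured.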

[16] = qHTS assay to identify small molecule antagonists of the sonic hedgehog signaling (Shh) pathway - cell viability counter screen (AID 1259367); details: NIH/3T3 Gli1-Luc viability, CellTiter-Fluor, 24 h; series mostly up to 92.4 µM; further: nearly all actives have a fitted effect of over 55% in size; further: potency means the concentration at half of the fitted maximal effect
In short: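 Seed 3T3 Gli1-Luc cells at 2,000 per well; incubate 4 hr; add compound in DMSO, then conditioned medium; incubate at 37C with 5% CO2; add CellTiter-Fluor after 23 hr; read fluorescence 1 hr later.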

[17] = qHTS assay to identify small molecule agonists of the sonic hedgehog signaling (Shh) pathway (AID 1259368; calls by dose curve; further: nearly all actives have a fitted effect of over 15% in size); details: NIH/3T3 Gli1-Luc reporter, luciferase, 24 h; series mostly up to 92.4 µM
In short: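 NIH/3T3-derived 3T3Gli1-Luc cells carrying a stably integrated Gli1 response element–firefly luciferase reporter were plated, left 4 hr at 37 C, then given compounds in DMSO for 24 hr. Luminescence was read 30 min after adding luciferase reagent.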

[18] = qHTS assay to identify small molecule antagonists of the sonic hedgehog signaling (Shh) pathway (AID 1259369; calls by dose curve; further: nearly all actives have a fitted effect of over 45% in size; further: potency means the concentration at half of the fitted maximal effect); details: NIH/3T3 Gli1-Luc reporter, Shh antagonist, luminescence 24 h; series mostly up to 92.4 µM
In short: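 NIH/3T3-derived 3T3Gli1-Luc cells with stably integrated Gli1-Luc reporter were preincubated 4hr at 37 C, then given compounds in DMSO plus Shh conditioned medium and incubated 24hr. Firefly luciferase luminescence read after 30min reagent at room temperature.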

[19] = A CellTox Green Cytotoxicity Assay to monitor cytotoxicity in HEK293 cells - 8 hour (AID 1224884); details: CellTox Green fluorescence; series mostly up to 76.8 µM; further: nearly all actives have a fitted effect of over 35% in size
In short: (§3)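 HEK293 cells premixed with CellTox Green dye were seeded at 600 cells/well and left 5 h at 37 C/5% CO2 before pin transfer of 23 nL compound in DMSO. Fluorescence from dye bound to dead-cell DNA was read during 40 h treatment.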

[20] = A CellTox Green Cytotoxicity Assay to monitor cytotoxicity in HEK293 cells - 16 hour (AID 1224888); details: CellTox Green fluorescence; series mostly up to 76.8 µM; further: nearly all actives have a fitted effect of over 35% in size
In short: as §3

Row | Compound | Potency [1] | Potency [2] | Potency [3] | Potency [4] | Potency [5] | Potency [6] | Potency [7] | Potency [8] | Potency [9] | Potency [10] | Potency [11] | Potency [12] | Potency [13] | Potency [14] | Potency [15] | Potency [16] | Potency [17] | Potency [18] | Potency [19] | Potency [20]
1 | COc1ccc(Cc2cnc(N)nc2N)cc1OC | inactive | inactive | inactive | inactive | inactive | inactive | inactive | inactive | inactive | inactive | inactive | inactive | inactive | inactive | inactive | inactive | inactive | inactive | – | –
2 | CN(C)c1ccc(C(=C2C=CC(=[N+](C)C)C=C2)c2ccccc2)cc1 | inactive | – | 10.7 µM (active) [middle of 4 runs] | 2.39 µM (active) [middle of 4 runs] | 13.8 µM (active) and 10.7 µM (active) and 13.4 µM (active) | – | – | – | 27.3 µM (active) and 2.98 µM (active) | – | – | inactive | 24.3 µM (active) and inactive and 13.3 µM (active) | 61.1 µM (active) and inactive | – | 2.98 µM (active) [middle of 4 runs] | inactive | 172 nM (active) and 376 nM (active) and 237 nM (active) | inactive | –
3 | Clc1ccc2c(c1)C(N1CCNCC1)=Nc1ccccc1O2 | inactive | 49 µM (active) and 26.8 µM (active) | – | 43.6 µM (active) and 26.8 µM (active) | inactive | – | inactive | inactive | – | – | inactive | inactive | inactive | inactive | 24.3 µM (active) and 13.3 µM (active) | inactive | inactive | inactive | – | –
4 | N[C@@H]1CONC1=O | – | – | inactive | – | inactive | inactive | – | inactive | inactive | – | – | inactive | inactive | – | inactive | inactive | inactive | inactive | inactive | inactive
5 | O=C1CC2(CCCC2)CC(=O)N1CCCCN1CCN(c2ncccn2)CC1 | inactive | 43.6 µM (active) and inactive | inactive | – | inactive | inactive | inactive | inactive | inactive | – | – | – | – | inactive | – | inactive | inactive | 19.3 µM (active) and inactive | – | –
6 | Cc1c(O)cccc1C(=O)N[C@@H](CSc1ccccc1)[C@H](O)CN1C[C@H]2CCCC[C@H]2C[C@H]1C(=O)NC(C)(C)C | inactive | 12 µM (active) | – | 21.3 µM (active) | inactive | inactive | inactive | 8.41 µM (active) and 15 µM (active) | 59.5 µM (active) and 26.6 µM (active) | 18.8 µM (active) | – | inactive | inactive | inactive | 1.5 µM (active) and 1.88 µM (active) | 2.37 µM (active) and 3.76 µM (active) | inactive | 8.41 µM (active) and 29.8 µM (active) | – | –
7 | c1ccc2n[nH]nc2c1 | inactive | inactive | inactive | inactive | inactive | – | – | inactive | inactive | – | – | – | inactive | – | inactive | inactive | inactive | inactive | – | inactive
